# Test results published in PubChem BioAssay (NCATS).
# Results filed as inconclusive are left out. Unmarked numbers belong to inactive results. Activity calls are given as the source filed them. Calls follow the shape of the dose curve; as a rule, active = well fitted inhibition curve with a large enough effect; inconclusive = small, poorly fitted or top-dose-only effect; inactive = flat fitted curve, though single readings scatter.
# How the values were obtained:
# Assay in all cases: Cytotoxic Profiling of Annotated Libraries Using Quantitative High-Throughput Screening (AID 1296008); also: nearly all actives have a fitted effect of over 60% in size
# Conditions in all cases: Five cell lines viability, CellTiter-Glo ATP luminescence, 48-72 h; max response: active compounds read low
# CRL-7250 = system: CRL-7250
# Outline: (§1)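 Cells exposed to compounds for 48 or 72 hr at 37 degrees Celsius. Viability read as ATP-coupled luminescence with CellTiter-Glo after 10 min at room temperature.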
# HaCat = system: HaCat
# Outline: as §1
# KB-3-1 = system: KB-3-1
# Outline: as §1
# NIH3T3 = system: NIH3T3
# Outline: as §1
# HEK293 = system: HEK293
# Outline: as §1
# % is scaled to controls: 0 for no effect and ±100 for the full control effect; potency is read from the fitted curve at half-maximal effect.
smiles,measurement,setting,value
CC(=O)OC1C[C@@]2(C)[C@@H](CC[C@@H](C)[C@]23Cc2c(O)cc4c(c2O3)CNC4=O)C(C)(C)[C@@H]1O (stereo not given in full),max response,CRL-7250,2.93%
same,max response,HaCat,4.03%
same,outcome,KB-3-1,inactive
same,max response,NIH3T3,1.15%
CC(=O)N1CCN(C(=O)Cc2ccc(Nc3ncc(F)c(Nc4ccc(C(=O)Nc5ccccc5Cl)cc4)n3)cc2)CC1,Potency,HEK293,6.51 µM (active)
same,Potency,HaCat,4.11 µM (active)
same,Potency,KB-3-1,5.17 µM (active)
O=C1CCC(c2ccccc2)(C2CCN(Cc3ccc(I)cc3)CC2)C(=O)N1 (stereo not given),Potency,HEK293,18.4 µM (active)
same,max response,HaCat,-3.49%
same,max response,KB-3-1,-7.17%
CC(C)CCC(=O)CC1c2ccccc2C(=O)N1c1ccc2ccc(Cl)nc2n1 (stereo not given),Potency,HEK293,16.4 µM (active)
same,max response,HaCat,3.26%
same,max response,KB-3-1,2.42%
C=CC(C)(O)C(O)CC1C(C)(O)C(O)C(O)C2C(C)(C)CCCC21C (stereo not given),max response,CRL-7250,1.81%
same,max response,KB-3-1,-10.5%
same,outcome,NIH3T3,inactive
CC1(C)C2CC(OC3OC(COC4OCC(O)(CO)C4O)C(O)C(O)C3O)C1(C)CC2O (stereo not given),max response,HEK293,-3.81%
same,max response,HaCat,-6.58%
same,outcome,KB-3-1,inactive
CC1=CC(=O)[C@H]2C(C)(C)CCC[C@]2(C)[C@@]1(O)CO,max response,CRL-7250,-8.81%
same,max response,KB-3-1,7.19%
same,max response,NIH3T3,3.55%
O=C(OC[C@H]1O[C@H](O[C@]2(CO)O[C@H](CO)[C@@H](O)[C@@H]2O)[C@H](O)[C@@H](O)[C@@H]1O)c1ccccc1,max response,CRL-7250,-1.41%
same,max response,HaCat,0.397%
same,max response,KB-3-1,8.19%
same,max response,NIH3T3,4.12%
Cc1noc(-c2ccc(-c3ccc(CC(=O)O)cc3)cc2)c1NC(=O)O[C@H](C)c1ccccc1,max response,HEK293,-14%
same,max response,HaCat,-1.06%
same,max response,KB-3-1,0.957%
CCOc1ccc(S(=O)(=O)n2c(C)nc3ccccc32)cc1,max response,CRL-7250,-1.87%
same,max response,HaCat,-31.1%
same,max response,KB-3-1,-3.74%
same,max response,NIH3T3,-7.13%
CCCn1c(=O)c2[nH]c(-c3ccc(OCC(=O)O)cc3)nc2n(CCC)c1=O,max response,CRL-7250,3.25%
same,max response,HaCat,-4.84%
same,outcome,KB-3-1,inactive
same,max response,NIH3T3,-3.27%
COc1cc(O)cc(C)c1C(=O)O[C@@H]1[C@H](O)[C@@H](CO)O[C@H]1n1ccc(=O)[nH]c1=O,Potency,HEK293,5.63 µM (active)
same,max response,HaCat,-4.84%
same,max response,KB-3-1,-16.4%
CCCC(=O)NCCc1csc(-c2ccc(Cl)cc2)n1,Potency,HEK293,16.4 µM (active)
same,max response,HaCat,-70.2%
same,max response,KB-3-1,-24.2%
c1cc(Nc2cc(C3CC3)[nH]n2)nc(Nc2ccc3nc[nH]c3c2)n1,Potency,CRL-7250,0.82 µM (active)
same,Potency,KB-3-1,1.3 µM (active)
C=C(C)C(=O)OC1C(OC(C)=O)/C(C=O)=C\CC/C(CO)=C/C2OC(=O)C(=C)C21 (stereo not given),Potency,HEK293,5.63 µM (active)
same,max response,HaCat,-6.21%
same,max response,KB-3-1,-25.3%
COc1ccc(-c2cnc(-c3cccc4c3-c3ccccc3C4=O)o2)cc1,Potency,HEK293,0.112 µM (active)
same,max response,HaCat,-2.01%
same,Potency,KB-3-1,0.0709 µM (active)
NC(=O)[C@H](O[C@@H]1O[C@H](CO)[C@@H](O)[C@H](O)[C@H]1O)c1ccccc1,outcome,CRL-7250,inactive
same,outcome,KB-3-1,inactive
same,max response,NIH3T3,4.94%
COc1ccc(C(=O)Nc2ncc(-c3ccc(C(=O)O)cc3)s2)cc1,Potency,HEK293,7.31 µM (active)
same,Potency,HaCat,5.8 µM (active)
same,Potency,KB-3-1,2.91 µM (active)
C=CC(=O)Nc1cccc(Nc2nc(Nc3ccc(N4CCN(C(C)=O)CC4)cc3OC)ncc2C(F)(F)F)c1,Potency,HEK293,6.51 µM (active)
same,Potency,HaCat,2.91 µM (active)
same,Potency,KB-3-1,11.6 µM (active)
